This passage reports compound max-min signal, glutamate response, % of max and glutamate slope, % of max results from PubChem BioAssay AID1259245 (Vanderbilt High Throughput Screening Facility, 2017).

Out of some 40,000 compounds screened, about 1,400 (3.5%) were called active.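 How the source made its calls: active means any of four per-well response measures lying three or more SD from its plate-wide compound average, in either direction; inactive means the rest, inconclusive results apart.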 The full list was thinned out, with actives kept by preference.

In the test the target is Voltage-dependent calcium channel gamma-2 subunit (Mus musculus) + Glutamate receptor 2 (Rattus norvegicus) (UniProt O88602+P19491). Nature of the test: modulators of GluA2-stargazin AMPA receptor complexes, primary screen, cell-based, membrane potential dye (AID 1259245). To be noted: HEK293 GluA2+stargazin, membrane potential dye (FDSS), glutamate EC50, at 30 µM, hits were called plate by plate, in both directions; compound max-min signal: compound-alone response (agonism); glutamate slope, % of max: measured here: glutamate response slope, % max.
Voltage-dependent calcium channel gamma-2 subunit (Mus musculus) + Glutamate receptor 2 (Rattus norvegicus), sequence (O88602 whole entry, looked up): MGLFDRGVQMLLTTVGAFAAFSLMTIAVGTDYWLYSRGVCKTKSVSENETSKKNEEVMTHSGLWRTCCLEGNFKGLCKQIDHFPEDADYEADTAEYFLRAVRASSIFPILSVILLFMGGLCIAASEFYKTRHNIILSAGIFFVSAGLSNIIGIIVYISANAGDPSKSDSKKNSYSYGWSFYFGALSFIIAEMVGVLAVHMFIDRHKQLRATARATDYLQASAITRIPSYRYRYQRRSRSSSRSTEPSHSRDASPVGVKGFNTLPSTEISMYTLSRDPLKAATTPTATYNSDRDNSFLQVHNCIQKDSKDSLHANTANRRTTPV
Voltage-dependent calcium channel gamma-2 subunit (Mus musculus) + Glutamate receptor 2 (Rattus norvegicus), sequence (P19491 whole entry, looked up): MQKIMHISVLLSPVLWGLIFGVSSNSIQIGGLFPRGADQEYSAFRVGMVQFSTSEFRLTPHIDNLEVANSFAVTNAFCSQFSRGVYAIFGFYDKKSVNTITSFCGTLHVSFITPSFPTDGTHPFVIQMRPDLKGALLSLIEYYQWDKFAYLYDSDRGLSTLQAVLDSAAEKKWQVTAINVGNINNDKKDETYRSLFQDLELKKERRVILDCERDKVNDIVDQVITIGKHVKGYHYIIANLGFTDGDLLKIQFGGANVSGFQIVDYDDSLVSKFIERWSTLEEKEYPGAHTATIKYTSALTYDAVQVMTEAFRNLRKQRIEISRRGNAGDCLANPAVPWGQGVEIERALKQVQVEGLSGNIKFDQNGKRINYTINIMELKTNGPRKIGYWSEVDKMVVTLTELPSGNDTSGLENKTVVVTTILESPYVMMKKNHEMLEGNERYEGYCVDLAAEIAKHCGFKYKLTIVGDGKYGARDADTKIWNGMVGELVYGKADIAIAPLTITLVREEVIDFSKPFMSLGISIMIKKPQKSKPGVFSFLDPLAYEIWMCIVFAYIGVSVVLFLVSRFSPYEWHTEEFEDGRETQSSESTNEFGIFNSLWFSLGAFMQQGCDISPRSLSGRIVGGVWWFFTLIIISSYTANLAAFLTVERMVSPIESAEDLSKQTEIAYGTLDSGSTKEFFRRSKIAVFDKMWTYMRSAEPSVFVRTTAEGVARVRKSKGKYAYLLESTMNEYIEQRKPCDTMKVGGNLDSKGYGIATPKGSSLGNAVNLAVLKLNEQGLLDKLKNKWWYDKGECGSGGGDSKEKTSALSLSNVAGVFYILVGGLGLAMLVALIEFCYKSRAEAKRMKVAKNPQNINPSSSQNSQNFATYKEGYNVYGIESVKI
Take `COc1nn(C)cc1C(=O)NCC(=O)Nc1cccc(C)c1C`: the compound max-min signal turned out to be 0.067; the glutamate response, % of max was -0.69% (active); the glutamate slope, % of max stood at 4.95%.

Regarding `CSc1ccccc1NC(=O)c1nc(-c2cnccn2)no1`, the compound max-min signal is 0.143; the glutamate response, % of max is 23.2% (inactive); the glutamate slope, % of max came to 49.2%.

Regarding `COC(=O)c1ccc(NC(=O)CSc2ccc(NC(=O)c3ccco3)nn2)cc1`, the compound max-min signal came out at 0.0425; the glutamate response, % of max is 23.1% (active); the glutamate slope, % of max is 46.9%.

In the case of `Cc1ccc(S(=O)(=O)N2CCCCC2CCN)cc1` (stereo unspecified), the compound max-min signal came to 0.0595; the glutamate response, % of max is 35.1% (inactive); the glutamate slope, % of max was 57.7%.

For `COc1ccc(CCNC(=O)Cn2nc(-c3ccccc3OC)ccc2=O)cc1`, the compound max-min signal was found to be 0.0465; the glutamate response, % of max was 26.6% (inactive); the glutamate slope, % of max worked out at 53.9%.

Consider `O=C(CCn1ccc(=O)[nH]c1=O)N1CCN(c2ccc(-c3ccccn3)nn2)CC1`, for which the compound max-min signal was found to be 0.117; the glutamate response, % of max is 16.7% (inactive); the glutamate slope, % of max is 21.1%.

Take `COc1cc(NS(=O)(=O)c2ccccc2F)ccc1N1CCCCC1=O`: the compound max-min signal is 0.0504; the glutamate response, % of max is 15.5% (inactive); the glutamate slope, % of max amounted to 35.3%.

`O=c1oc2ccc(Cl)cc2cc1S(=O)(=O)c1ccccc1F`: the compound max-min signal was 0.0854; the glutamate response, % of max is 39.3% (inactive); the glutamate slope, % of max came to 60%.

Regarding `COc1ccc(N2C(=O)/C(=C/c3ccncc3)SC2=S)cc1`, the compound max-min signal came to 0.061; the glutamate response, % of max is 31.6% (inactive); the glutamate slope, % of max was 49.4%.

In the case of `CCOc1ccc(C)cc1S(=O)(=O)Nc1cc(Cl)ccc1O`, the compound max-min signal is 0.184; the glutamate response, % of max is 20.5% (inactive); the glutamate slope, % of max amounted to 42.7%.

In the case of `COc1cc(Cl)ccc1C(=O)NC1(c2nc(-c3ccsc3)no2)CCCCC1`, the compound max-min signal is 0.0754; the glutamate response, % of max is 37.6% (inactive); the glutamate slope, % of max was found to be 63.1%.

For `Cc1ccc(NC(=O)NCC(O)c2ccc(C(F)(F)F)cc2)cc1` (stereo unspecified), the compound max-min signal was determined as 0.115; the glutamate response, % of max was 16.6% (inactive); the glutamate slope, % of max came out at 47.8%.

As for `CSc1ccc(CC(=O)Nc2nc(-c3nc4ccccc4s3)cs2)cc1`, the compound max-min signal amounted to 0.102; the glutamate response, % of max was 33% (inactive); the glutamate slope, % of max stood at 57.3%.

In the case of `Cc1c(C)n2c3c(=O)n(C/C=C/c4ccccc4)c(=O)n(C)c3nc2n1-c1ccccc1O`, the compound max-min signal was determined as 0.0773; the glutamate response, % of max is 13.8% (inactive); the glutamate slope, % of max was determined as 35.4%.

With `Cc1ccc(-n2ncc3c(=O)n(CC(=O)N4CCc5ccccc54)cnc32)cc1C`, the compound max-min signal was determined as 0.12; the glutamate response, % of max was 54.7% (inactive); the glutamate slope, % of max came out at 80.7%.

With `O=S(=O)(NCC(O)c1ccsc1)c1cccs1` (stereo unspecified), the compound max-min signal stood at 0.105; the glutamate response, % of max is 47.4% (inactive); the glutamate slope, % of max was 63.3%.

Take `COc1ccc(CC(=O)Nc2ccc3c(c2)N(S(=O)(=O)c2ccccc2)CCC3)cc1`: the compound max-min signal amounted to 0.0777; the glutamate response, % of max is 49% (inactive); the glutamate slope, % of max amounted to 74.3%.

For the molecule `CC(O)(CNC(=O)NCc1ccc(F)cc1)c1ccc(-c2ccccc2)cc1` (stereo unspecified), the compound max-min signal stood at 0.113; the glutamate response, % of max was 15.8% (inactive); the glutamate slope, % of max was found to be 57.2%.

`COc1ccc(NC(=O)C(=O)NCC2CCN(C)CC2)c(OC)c1`: the compound max-min signal amounted to 0.0817; the glutamate response, % of max is 43.1% (inactive); the glutamate slope, % of max was 70.1%.

On to `Cc1cc(NC(=O)C(C)Oc2ccccc2)n(-c2nc3c(cnn3-c3ccc(C)c(C)c3)c(=O)[nH]2)n1` (stereo unspecified), for which the compound max-min signal worked out at 0.407; the glutamate response, % of max was 19.4% (active); the glutamate slope, % of max came out at 19.7%.

Turning to `COc1ccc(C(CNC(=O)c2cc(C)cc(C)c2)N2CCOCC2)cc1` (stereo unspecified), the compound max-min signal was determined as 0.0728; the glutamate response, % of max was 37.2% (inactive); the glutamate slope, % of max was 50.1%.

For the molecule `COc1ccc(-n2nc3c(c2NC(=O)C(=O)N2CCCCC2)CSC3)cc1`, the compound max-min signal was 0.0721; the glutamate response, % of max is 33.6% (active); the glutamate slope, % of max was determined as 59.2%.

On to `COC(=O)c1cc(OC)c(OC)cc1NC(=O)c1cc(C)oc1C`, for which the compound max-min signal came out at 0.112; the glutamate response, % of max was 34.9% (inactive); the glutamate slope, % of max was found to be 55.7%.

For the molecule `Cc1ccccc1NC(=O)NC1(c2nc(-c3ccsc3)no2)CCCCC1`, the compound max-min signal was found to be 0.081; the glutamate response, % of max was 34.5% (inactive); the glutamate slope, % of max is 56%.

`COc1ccc(-c2ccc(=O)n(CCCC(=O)Nc3ccccc3-c3ccccc3)n2)cc1`: the compound max-min signal came out at 0.0404; the glutamate response, % of max is 21.1% (inactive); the glutamate slope, % of max was determined as 39%.

As to `Cc1ccc(S(=O)(=O)Nc2ccccc2C(=O)Nc2ccc3c4c(cccc24)CC3)cc1`, the compound max-min signal is 0.105; the glutamate response, % of max was 43.6% (inactive); the glutamate slope, % of max came out at 62.4%.

In the case of `CC(C)Oc1ccc(C(=O)Nc2ccc3oc(=O)ccc3c2)cc1`, the compound max-min signal stood at 0.17; the glutamate response, % of max is 41.9% (inactive); the glutamate slope, % of max was determined as 61.4%.

For the molecule `Cc1ccc(CN2C(=O)NC3(CCN(C(=O)c4ccccc4F)CC3)C2=O)cc1`, the compound max-min signal turned out to be 0.0483; the glutamate response, % of max is 11.7% (inactive); the glutamate slope, % of max was found to be 23.5%.

In the case of `CC1CC(=O)Nc2c1c(NC(=O)c1ccc3c(c1)OCO3)nn2C` (stereo unspecified), the compound max-min signal is 0.11; the glutamate response, % of max was 23.6% (active); the glutamate slope, % of max is 38.4%.

Take `COCC(=O)Nn1cnc2c(cnn2C(C)(C)C)c1=O`: the compound max-min signal turned out to be 0.121; the glutamate response, % of max was -2.09% (active); the glutamate slope, % of max is 5.77%.

Regarding `COc1cc(CN2CCN(c3nccn3C)CC2)cc(OC)c1`, the compound max-min signal was 0.0438; the glutamate response, % of max was 12.8% (inactive); the glutamate slope, % of max was 27.6%.

For `COc1ccc(C(CNC(=O)c2ccccc2Cl)N2CCOCC2)cc1` (stereo unspecified), the compound max-min signal was 0.07; the glutamate response, % of max was 35.7% (active); the glutamate slope, % of max came out at 45.9%.

With `COCCCn1c(C(=O)Nc2cccnc2)cc2c(=O)n(C)c(=O)n(C)c21`, the compound max-min signal amounted to 0.306; the glutamate response, % of max was 24.6% (active); the glutamate slope, % of max was found to be 44.9%.

For the molecule `O=C(COc1ccc(Cl)cc1)NCCOc1ccc2nnc(-c3cccc(F)c3)n2n1`, the compound max-min signal was found to be 0.0351; the glutamate response, % of max was 38.7% (inactive); the glutamate slope, % of max came out at 69.7%.

For `COc1cccc(-n2nnc3c(N4CCN(C(=O)c5c(OC)cccc5OC)CC4)ncnc32)c1`, the compound max-min signal came out at 0.0804; the glutamate response, % of max is 29.1% (inactive); the glutamate slope, % of max amounted to 53.7%.

Turning to `O=C1/C(=C/c2cccnc2)SC(=S)N1c1ccc2c(c1)OCCO2`, the compound max-min signal is 0.116; the glutamate response, % of max was 41.7% (inactive); the glutamate slope, % of max came to 65.3%.

Consider `Cc1[nH]c(=O)[nH]c(=O)c1CC(=O)N1CCN(S(C)(=O)=O)CC1`, for which the compound max-min signal worked out at 0.153; the glutamate response, % of max was 46.3% (inactive); the glutamate slope, % of max worked out at 86.1%.

Turning to `C=CCNC(=O)NC1CCCCC1N1C(=O)CSC1=O` (stereo unspecified), the compound max-min signal worked out at 0.12; the glutamate response, % of max is 10.5% (inactive); the glutamate slope, % of max stood at 45.6%.

For `CCCN(CCC)S(=O)(=O)c1cc([N+](=O)[O-])ccc1C`, the compound max-min signal was 0.0514; the glutamate response, % of max is 71% (active); the glutamate slope, % of max was 88.7%.

`O=C(Cc1csc(NC(=O)c2ccc(=O)[nH]c2)n1)NCCC1=CCCCC1`: the compound max-min signal is 0.0625; the glutamate response, % of max was 14.3% (inactive); the glutamate slope, % of max came to 44.1%.

`COc1ccc(CN(CC(=O)N(C)c2ccccc2)S(=O)(=O)c2cccnc2)cc1`: the compound max-min signal worked out at 0.128; the glutamate response, % of max is 30.9% (inactive); the glutamate slope, % of max came to 52.8%.

For the molecule `COc1ccc(N(Cc2cccc(C)c2)S(=O)(=O)c2ccc3nnc(C)n3c2)cc1`, the compound max-min signal is 0.0921; the glutamate response, % of max was 39% (inactive); the glutamate slope, % of max stood at 70.3%.

As for `CCOC(=O)c1ccc(NC(=O)c2cccnc2)cc1`, the compound max-min signal was determined as 0.0638; the glutamate response, % of max was 27.5% (inactive); the glutamate slope, % of max was found to be 53.7%.

For the molecule `COc1ccc2nc(N(CCN3CCOCC3)C(=O)c3cc4cc([N+](=O)[O-])ccc4s3)sc2c1`, the compound max-min signal was found to be 0.0573; the glutamate response, % of max was 31% (inactive); the glutamate slope, % of max worked out at 45.5%.

With `COc1ccc(N2CCN(CCNS(=O)(=O)c3ccc(Cl)s3)CC2)cc1`, the compound max-min signal stood at 0.131; the glutamate response, % of max is 37.9% (inactive); the glutamate slope, % of max is 47.8%.

Consider `Cc1ccc(-n2ccnc2N2CCN(CC(=O)Nc3ccc4c(c3)OCO4)CC2)cc1`, for which the compound max-min signal stood at 0.0402; the glutamate response, % of max is 18.2% (inactive); the glutamate slope, % of max was 39.2%.

On to `Cc1cc(S(=O)(=O)NCC2(O)CCCC2)ccc1F`, for which the compound max-min signal was found to be 0.0902; the glutamate response, % of max was 36% (inactive); the glutamate slope, % of max is 60.8%.
